Values without a mark were called inactive. Inconclusive results are not listed. The source made the active and inactive calls. Unless noted, calls come from the whole dose curve; as a rule, active = well fitted curve in the direction sought with a large enough effect in the repeat runs; inconclusive = weak or mixed curves; inactive = no such curve, though single readings can be large; an effect the other way counts as inactive or inconclusive.

We go through 28 molecules from PubChem BioAssay (Tox21).

Assay [1] can be described thus: qHTS assay to identify small molecule agonists of the sonic hedgehog signaling (Shh) pathway - cell viability counter screen (AID 1259366). Note: nearly all actives have a fitted effect of over 50% in size. The method in brief:
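Cytotoxicity counter screen run in the same wells as the Shh reporter assay. NIH/3T3 cells carrying a Gli1 response element–driven luciferase were treated with DMSO-dissolved compounds for 24hr, and live-cell protease activity was measured with CellTiter-Fluor.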

The nature of assay [2]: qHTS assay to identify small molecule antagonists of the sonic hedgehog signaling (Shh) pathway - cell viability counter screen (AID 1259367). Note: nearly all actives have a fitted effect of over 55% in size. Summed up: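 Viability was read by CellTiter-Fluor fluorescence in the same wells, reagent added 23 hr into compound treatment and incubated 1 hr at 37C. The 3T3 Gli1-Luc reporter cells (2,000/well) received conditioned medium after compound and ran 24 hr.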

The nature of assay [3]: qHTS assay to identify small molecule agonists of the sonic hedgehog signaling (Shh) pathway (AID 1259368; calls by dose curve;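 note: NIH/3T3-derived 3T3Gli1-Luc cells carrying a stable Gli1-driven firefly luciferase reporter; series mostly up to about 92 µM; nearly all actives have a fitted effect of over 15% in size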). Summed up:
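Cells of a mouse NIH/3T3 clone stably expressing luciferase under the Gli1 transcriptional response element are exposed to test chemicals for 24 hr at 37 C. Pathway activation is detected as a rise in luminescence.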

The nature of assay [4]: qHTS assay to identify small molecule antagonists of the sonic hedgehog signaling (Shh) pathway (AID 1259369; calls by dose curve; note: nearly all actives have a fitted effect of over 45% in size). The method in brief:
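Cells are plated and held 4hr at 37 C, compounds (DMSO) are pinned in, conditioned medium is added to stimulate the pathway, and after 24hr luciferase reagent is added for 30min before luminescence is read.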

In assay [5] the target is Estrogen receptor beta (Homo sapiens) (UniProt Q92731). Briefly: qHTS assay to identify small molecule agonists of the estrogen receptor beta (ER-beta) signaling pathway (AID 1259377; active = well fitted activation curve with a large enough effect in the signal ratio in the repeat runs, not every such curve was filed as active; the % refers to the signal ratio; note: potency is the fitted concentration of half-maximal effect). Summed up:
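HEK293T ER-beta-UAS-bla; 2% charcoal-stripped FBS; cells pre-incubated 6 hr, compound 16 hr, 37C/5% CO2; LiveBLAzer B/G FRET substrate 2 h RT; fluorescence intensity read.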

Assay [6] is described as follows: qHTS assay to identify small molecule agonists of the androgen receptor (AR) signaling pathway in the presence of an antagonist - cell viability counter screen (AID 1259379).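 Note: MDA-kb2 human breast cancer cells carrying an MMTV luciferase reporter; series mostly up to about 92 µM; nearly all actives have a fitted effect of over 25% in size.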 The method in brief: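 Cytotoxicity is assessed by CellTiter-Fluor in MDA-kb2 cells carrying an MMTV-driven luciferase reporter. Cells receive 3.0uM nilutamide plus compounds at 15 concentrations and incubate 16 hr at 37C without CO2 before fluorescence reading.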

Assay [7] can be described thus: qHTS assay to identify small molecule agonists of the estrogen receptor beta (ER-beta) signaling pathway - cell viability counter screen (AID 1259380). Note: nearly all actives have a fitted effect of over 30% in size. Summed up: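 Cytotoxicity is measured in parallel with the reporter screen: after 16 hr compound exposure at 37C and a 2 hr LiveBLAzer step, CellTiter-Glo is added to the same ER-beta-UAS-bla HEK293T wells and luminescence read after 30 min.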

Assay [8] deals with Androgen receptor (Homo sapiens) (UniProt P10275). Briefly: qHTS assay to identify small molecule agonists of the androgen receptor (AR) signaling pathway in the presence of an antagonist (AID 1259381; calls by dose curve; note: nearly all actives have a fitted effect of over 15% in size). Summed up:
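Agonist-mode confirmation screen: human MDA-kb2 cells stably expressing luciferase under an MMTV promoter bearing AR and GR response elements, co-treated with 3.0uM nilutamide (final). Luminescence measured after 16hr compound incubation.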

The nature of assay [9]: qHTS assay to identify small molecule antagonists of the estrogen receptor beta (ER-beta) signaling pathway - cell viability counter screen (AID 1259382).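 Note: HEK293T cells carrying ER-beta-UAS-bla reporter stimulated with estradiol; series mostly up to about 92 µM; nearly all actives have a fitted effect of over 55% in size.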 Summed up:
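Cytotoxicity counter screen multiplexed with the beta-lactamase antagonist assay: GripTite HEK293T ER-beta-bla cells were treated 16 hr with test chemicals in the presence of 1nM 17-beta-estradiol, and viability was measured by CellTiter-Glo.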

Assay [10] has as its target Estrogen receptor beta (Homo sapiens) (UniProt Q92731). Briefly: qHTS assay to identify small molecule antagonists of the estrogen receptor beta (ER-beta) signaling pathway (AID 1259378; active = well fitted inhibition curve with a large enough effect in the signal ratio in the repeat runs, not every such curve was filed as active; the % refers to the signal ratio). Summed up:
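Antagonist mode: compounds added to beta-lactamase reporter HEK293T ER-beta-UAS cells stimulated with E2 (1nM final), 16 hr at 37C. LiveBLAzer B/G FRET substrate, 2 hours room temperature, fluorescence read-out.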
% is set by controls: 0 for no effect and ±100 for the full control effect.

Sequence of Estrogen receptor beta (Homo sapiens) (Q92731 whole entry, looked up): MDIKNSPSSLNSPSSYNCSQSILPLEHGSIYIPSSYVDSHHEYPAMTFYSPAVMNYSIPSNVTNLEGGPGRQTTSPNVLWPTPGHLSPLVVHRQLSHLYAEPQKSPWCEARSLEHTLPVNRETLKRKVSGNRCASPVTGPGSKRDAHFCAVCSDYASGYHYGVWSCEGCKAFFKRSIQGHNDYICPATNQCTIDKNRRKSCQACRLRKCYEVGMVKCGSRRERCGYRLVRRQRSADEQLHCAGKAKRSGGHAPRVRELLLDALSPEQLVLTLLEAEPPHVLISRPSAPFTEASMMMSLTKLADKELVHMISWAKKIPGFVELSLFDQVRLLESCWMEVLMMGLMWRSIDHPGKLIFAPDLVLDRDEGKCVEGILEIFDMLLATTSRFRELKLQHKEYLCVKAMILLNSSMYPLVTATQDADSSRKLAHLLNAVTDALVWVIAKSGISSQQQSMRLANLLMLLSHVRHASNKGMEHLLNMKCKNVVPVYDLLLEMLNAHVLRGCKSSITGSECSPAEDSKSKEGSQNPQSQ
Sequence of Androgen receptor (Homo sapiens) (P10275 whole entry, looked up): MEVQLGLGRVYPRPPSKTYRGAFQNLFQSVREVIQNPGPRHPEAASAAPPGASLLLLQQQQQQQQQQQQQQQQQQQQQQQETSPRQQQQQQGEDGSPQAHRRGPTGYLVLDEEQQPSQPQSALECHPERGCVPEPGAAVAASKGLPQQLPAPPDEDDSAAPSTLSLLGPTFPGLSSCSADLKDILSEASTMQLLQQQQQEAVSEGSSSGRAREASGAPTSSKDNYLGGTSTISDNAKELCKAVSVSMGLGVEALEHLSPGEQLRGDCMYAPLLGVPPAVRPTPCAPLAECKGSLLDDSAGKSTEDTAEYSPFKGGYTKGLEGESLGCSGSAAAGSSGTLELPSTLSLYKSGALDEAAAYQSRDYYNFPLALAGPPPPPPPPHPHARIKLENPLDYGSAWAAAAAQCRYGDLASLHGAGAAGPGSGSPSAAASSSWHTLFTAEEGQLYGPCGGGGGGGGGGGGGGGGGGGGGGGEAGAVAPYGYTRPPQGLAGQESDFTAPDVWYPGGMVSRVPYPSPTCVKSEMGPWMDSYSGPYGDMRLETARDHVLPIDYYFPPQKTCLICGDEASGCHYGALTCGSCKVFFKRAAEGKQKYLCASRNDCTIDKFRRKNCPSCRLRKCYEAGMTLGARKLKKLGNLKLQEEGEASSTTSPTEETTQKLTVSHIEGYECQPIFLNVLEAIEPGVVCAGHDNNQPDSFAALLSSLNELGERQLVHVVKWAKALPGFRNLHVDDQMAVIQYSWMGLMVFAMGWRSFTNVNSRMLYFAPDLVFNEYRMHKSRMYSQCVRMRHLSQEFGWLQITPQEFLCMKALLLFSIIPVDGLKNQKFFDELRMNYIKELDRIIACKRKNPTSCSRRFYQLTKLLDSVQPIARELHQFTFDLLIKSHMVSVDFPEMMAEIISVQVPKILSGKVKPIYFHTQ

For `COC(C)(C)CC(C)=O`, the molecule was classed as inactive in assay [1], in assay [2], in assay [3], in assay [6], in assay [8] and in [9]. Further, the Potency entry in [4], in assay [5] and in assay [7] was “inactive” throughout.
Take `N[C@H]1C(O)O[C@H](CO)[C@@H](O)[C@@H]1O` (some centres not stated): the outcome in [1], in [2], in assay [3], in assay [10], in assay [8] and in assay [9] was inactive. The Potency result in [4], in assay [5] and in [7] was “inactive” throughout.
In the case of `NC(=O)CC[C@@H](N)C(=O)O`, the molecule was classed as inactive in assay [1], in [2], in assay [3], in assay [6] and in assay [9]. Further, the Potency result in [4], in assay [5] and in assay [7] was “inactive” throughout.
Take `CCCCN=C(N)N=C(N)N`: the molecule was called inactive in [1], in [2], in assay [3], in [10], in assay [6] and in assay [9]. For the same molecule, the Potency entry in assay [4], in [5] and in assay [7] was “inactive” throughout.
As for `Cc1ccc(O)c([N+](=O)[O-])c1`, the result in assay [1], in [2], in [3] and in [6] was inactive. Moreover, the Potency result in [4] and in assay [5] was “inactive” throughout.
As for `CCC(C)c1nccnc1OC` (configuration not stated), the outcome in [1], in [2], in [3], in assay [10] and in assay [9] was inactive. For the same molecule, the Potency result in assay [4], in [5] and in assay [7] was “inactive” throughout.
In the case of `CC/C=C/CCCCCCCCCCOC(C)=O`, the molecule was classed as inactive in assay [1], in [2], in [3], in assay [10], in assay [6] and in assay [9]. The Potency entry in assay [4], in [5] and in assay [7] was “inactive” throughout.
Consider `CCCCCCCCCCCBr`, for which the outcome in assay [1], in [2], in assay [3], in assay [10], in assay [6] and in [9] was inactive. The Potency entry in assay [4], in assay [5] and in assay [7] was “inactive” throughout.
Take `CCO[Si](CC(C)C)(OCC)OCC`: the result in [1], in assay [2], in [3], in assay [10], in assay [6] and in [9] was inactive. Besides, the Potency entry in assay [4] and in assay [5] was “inactive” each time.
Turning to `COc1cc(S(N)(=O)=O)cc(C(=O)O)c1OC`, the call in assay [1], in assay [2], in assay [3], in assay [10], in [6] and in assay [9] was inactive. In addition, the Potency entry in assay [4] and in assay [7] was “inactive” throughout.
For `O=C(O)CCC(=O)Nc1ccc(S(=O)(=O)Nc2nccs2)cc1`, the result in [1], in assay [2], in [3], in [6] and in assay [9] was inactive. Besides, the Potency result in [4] and in [5] was “inactive” throughout.
`COc1cc(C(=O)NC2CCCNC2)cc(OC)c1OC` (configuration not stated): the call in [1], in assay [2], in [3], in assay [10] and in [9] was inactive. The Potency entry in assay [4], in assay [5] and in [7] was “inactive” throughout.
`O=S(=O)(O)c1cc(I)c(O)c2ncccc12`: the call in assay [1], in [2], in assay [3], in [10] and in assay [9] was inactive. The Potency result in assay [4], in [5] and in [7] was “inactive” each time.
As to `C=CCOC(=O)CCCCCCCC`, the result in assay [1], in assay [2], in assay [3], in [10], in assay [6] and in [9] was inactive. For the same molecule, the Potency entry in assay [4] and in assay [7] was “inactive” throughout.
Take `CC/C=C\CCCCCCCCCCOC(C)=O`: the call in [1], in [2], in assay [3], in [10], in assay [6] and in [9] was inactive. In addition, the Potency result in assay [4], in assay [5] and in assay [7] was “inactive” in each case.
With `C=C(C)C(=O)OCCOC1CC2CC1C1C=CCC21` (configuration not stated), the molecule was called inactive in assay [1], in assay [2], in [3], in assay [10], in [6] and in assay [9]. For the same molecule, the Potency result in [4] and in [5] was “inactive” each time.
In the case of `CC1(C)CC(N)CC(C)(C)N1`, the call in assay [1], in assay [2], in [3], in [10] and in assay [9] was inactive. Also, the Potency result in [4], in assay [5] and in assay [7] was “inactive” in each case.
As to `CCOC(=O)CC`, the call in assay [1], in [2], in assay [3], in assay [6] and in assay [9] was inactive. Further, the Potency entry in [4] and in assay [5] was “inactive” in each case.
Consider `C[C@@H]1NC(=O)[C@@H](N)CNC(=O)[C@H](C2CCNC(N)=N2)NC(=O)/C(=C/NC(N)=O)NC(=O)[C@H](CNC(=O)C[C@@H](N)CCCN)NC1=O` (some centres not stated), for which the results for the viability change, negative = cytotoxic in assay [1] and in [2] were -4% [at 0.349 µM] and 1.74% [at 0.349 µM], respectively. In [3], the activity change is 0.0291% [at 0.349 µM]. In addition, in [4], the activity change, negative = inhibition was 22.6% [at 0.349 µM]. For the same molecule, the activation in assay [5] was 1.61% [at 0.348 µM]. The activity, negative = inhibition in assay [10] was -0.409% [at 0.349 µM]. Moreover, the results for the activity change, negative = cytotoxicity in assay [6], in [7] and in assay [9] were 5.61% [at 0.35 µM], 11.9% [at 0.349 µM] and 4.08% [at 0.349 µM], respectively.
Turning to `CC(=O)O[C@@H]1CC2C3CCc4cc(OC(=O)c5ccccc5)ccc4C3CCC2(C)[C@H]1OC(C)=O` (some centres not stated), the molecule was called inactive in assay [1], in assay [2], in [3], in assay [6], in assay [8] and in assay [9]. In assay [4], the Potency result is “inactive”. Besides, the Potency in assay [5] is 13.3 nM (active).
For the molecule `N#CC1(N)CCCCC1`, the outcome in [1], in assay [2], in assay [3], in [10], in assay [6] and in assay [9] was inactive. Also, the Potency result in assay [4], in assay [5] and in assay [7] was “inactive” in each case.
Take `CCCOc1ccc(C(=O)OCCN(CC)CC)cc1N`: the molecule was called inactive in [1], in assay [2], in assay [3], in assay [10] and in [9]. Also, the Potency entry in [4], in assay [5] and in assay [7] was “inactive” throughout.
For the molecule `CCCCCC(CC)OC(=O)CCCOc1ccc(Cl)cc1Cl` (configuration not stated), the call in [1], in assay [2], in assay [3], in assay [10], in assay [6] and in assay [9] was inactive. Besides, the Potency entry in assay [4], in [5] and in assay [7] was “inactive” in each case.
As for `COc1ccccc1N1CCN(CC(O)COc2cc(OC)c(OC)c(OC)c2)CC1` (configuration not stated), the call in [1], in assay [2], in assay [3], in [10] and in assay [9] was inactive. The Potency entry in assay [4], in [5] and in assay [7] was “inactive” throughout.
For the molecule `C=CCn1cc[n+](C)c1`, the molecule was called inactive in assay [1], in [2], in [3], in assay [10], in [6] and in assay [9]. For the same molecule, the Potency result in [4] and in assay [7] was “inactive” in each case.
In the case of `CCCCCCCOC(C)=O`, the result in assay [1], in assay [2], in assay [3], in [6] and in assay [9] was inactive. Further, the Potency result in [4] and in assay [7] was “inactive” each time.
For `CC(O)C(CO)C(C)O` (configuration not stated), the call in assay [1], in assay [2], in assay [3], in assay [10], in assay [6] and in [8] was inactive. In assay [9], the molecule was called inactive. The Potency result in [5] and in [7] was “inactive” in each case.
Regarding `CCCc1ccc(O)c(OC)c1`, the molecule was called inactive in [1], in assay [2], in [3] and in assay [9]. The Potency result in assay [4] and in assay [7] was “inactive” each time.
